Assay results from PubChem BioAssay (NCATS).
Several values for one entry are separate records, joined by “and”; a condition that tells them apart may be missing. Equal entries are not always repeated. Records with an inconclusive call do not appear. A call without a number means that no potency is given here. Where a structure was tested more than once in an assay, its records may differ in their call. Activity calls are given as the source filed them. Unless noted, calls follow the shape of the dose curve; as a rule, active = well fitted curve in the direction sought with a large enough effect; inconclusive = small, poorly fitted or top-dose-only effect, or another doubt; inactive = no such curve, though single readings can be large; an effect the other way counts as inactive or inconclusive.

Experiments:
[1] = High-throughput drug toxicity screening in the BPDCN cell line Gen2.2 (AID 1224824; call rule not given here;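 also: cells exposed to compounds for 48 h before reading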); conditions: Gen2.2 BPDCN cells; at 45.8 µM (top of the series) unless noted
Procedure, shortened: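 Gen2.2 cells, 500 per well in phenol red-free RPMI with 10% FBS, exposed to compounds 48 h at 37 C, 5% CO2; viability by CellTiter-Glo luminescence. Percent activity scaled to DMSO (100%) and 9.2 uM bortezomib final (0%).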

[2] = High-throughput drug toxicity screening in the BPDCN cell line Cal-1 (AID 1224825; call rule not given here); conditions: Cal-1 BPDCN cell viability, qHTS; at 45.8 µM (top of the series) unless noted
Procedure, shortened: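 CellTiter-Glo luminescence after 48 h compound exposure; percent activity scaled with DMSO as 100% and bortezomib (9.2 uM final) as 0%. Cal-1 cells seeded at 500/well in RPMI, 10% FBS, no phenol red.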

[3] = qHTS assay for measurement of the activity of small molecule inhibitors on Zika virus induced Caspase-3 activity in human iPSC derived neural progenitor cells (hNPCs) (AID 1224857); also: nearly all actives have a fitted effect of over 65% in size; also: potency is read from the fitted curve at half-maximal effect
Procedure, shortened: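 Human iPSC-derived neural progenitor cells pretreated 1 hr with compounds, then infected with Zika virus (2 FFU/cell) for 6 hours at 37 C. Caspase-3/7 measured by Caspase-Glo luminescence; % inhibition calculated from induction scaled to uninfected (0%) and infected (100%) wells.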

[4] = qHTS assay for measurement of the activity of small molecule inhibitors on Zika virus induced Caspase-3 activity in human astrocytoma cells (AID 1224859); also: potency is read from the fitted curve at half-maximal effect
Procedure, shortened: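 SNB-19 astrocytoma cells, 250/well, pretreated 1 h with compounds, then Zika virus at 2 FFU/cell for 6 h at 37 C; Caspase-Glo 3/7 luminescence after 30 min; percent inhibition normalised to uninfected and infected controls.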

[5] = qHTS Screen of the MIPE 4.0 Collection Against Ewings Sarcoma (RDES) (AID 1259252); also: nearly all actives have a fitted effect of over 35% in size; also: potency is read from the fitted curve at half-maximal effect
Procedure, shortened: (§1)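 Viability screen: 48 h incubation at 37C, 95% humidity, 5% CO2 with serially titrated compound, followed by CellTiter-Glo readout.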

[6] = qHTS Screen of the MIPE 4.0 Collection Against Ewings Sarcoma (TC71) (AID 1259253); also: nearly all actives have a fitted effect of over 40% in size; also: potency is read from the fitted curve at half-maximal effect
Procedure, shortened: as §1

[7] = qHTS Screen of the MIPE 4.0 Collection Against Ewings Sarcoma (EW8) (AID 1259255); also: nearly all actives have a fitted effect of over 35% in size; also: potency is read from the fitted curve at half-maximal effect
Procedure, shortened: as §1

[8] = qHTS Screen of the MIPE 4.0 Collection Against Ewings Sarcoma (TC32) (AID 1259256); also: nearly all actives have a fitted effect of over 45% in size; also: potency is read from the fitted curve at half-maximal effect
Procedure, shortened: as §1

[9] = qHTS assay to identify small molecule inhibitors of chordoma cells - UCH-1 (AID 1259355); also: nearly all actives have a fitted effect of over 55% in size; also: potency is read from the fitted curve at half-maximal effect
Procedure, shortened: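 Screening used approved and investigational drugs in 15-point titration against 800 seeded cells per well. A fixed combination of auranofin with camptothecin, doxorubicin, rubitecan and topotecan followed compound addition, and growth was scored by CellTiter-Glo after 48hr.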

[10] = qHTS assay to identify small molecule inhibitors of chordoma cells - UCH-2 (AID 1259356)

Compound | cell viability, % of control (lower = more cytotoxic) [1] [%] | viability (% of control) [2] [%] | Potency [3] | Potency [4] | Potency [5] | Potency [6] | Potency [7] | Potency [8] | Potency [9] | outcome [10]
Cc1ccc(N(CC2=NCCN2)c2cccc(O)c2)cc1 | 80.5 | 22.6 | inactive | inactive | inactive | 14.8 µM (active) | inactive | 16.6 µM (active) | inactive | inactive
Cc1[nH]c(=O)c(C#N)cc1-c1ccc2nccn2c1 | 220 | 95.5 | inactive and 7.43 µM (active) | inactive and 4.69 µM (active) | inactive | inactive | inactive | inactive | inactive | inactive
NC(=O)c1cnccn1 | 146 | 118 | inactive | inactive | inactive | inactive | inactive | inactive | inactive | inactive
Cc1csc(NC(=O)c2sc3nc4c(c(C(F)(F)F)c3c2N)CCC4)n1 | 36.4 | 93.3 | 23.5 µM (active) | inactive | 1.48 µM (active) | 4.18 µM (active) | 13.2 µM (active) | 6.62 µM (active) |  | 
COc1ccc(-c2ccc3c(N4CCOCC4)nc(N4C[C@@H](C)O[C@@H](C)C4)nc3n2)cc1CO | 19.2 | 12.6 | inactive | inactive | 0.526 µM (active) | 0.833 µM (active) | 0.662 µM (active) | 0.59 µM (active) |  | 
C#Cc1cccc(Nc2ncnc3cc(OCCOC)c(OCCOC)cc23)c1 | 24.7 | 10.9 | inactive | inactive | 4.18 µM (active) | 14.8 µM (active) | 23.5 µM (active) | 20.9 µM (active) | 0.141 µM (active) | inactive
OCCn1cc(-c2cnc3nnn(Cc4ccc5ncccc5c4)c3n2)cn1 | 140 | 89.8 | inactive | inactive | inactive | inactive | inactive | inactive |  | 
CNC[C@H](O)c1cccc(O)c1 | 196 | 133 | inactive | inactive | inactive | inactive | inactive | inactive | inactive | inactive
Nc1ccc(S(=O)(=O)Nc2ccnn2-c2ccccc2)cc1 | 153 | 115 | inactive | inactive | inactive | inactive | inactive | inactive | inactive | inactive
N=c1nc(N2CCCCC2)cc(N)n1O | 450 | 106 | inactive | inactive | inactive | inactive | inactive | inactive | inactive | inactive
Cc1oncc1C(=O)Nc1ccc(C(F)(F)F)cc1 | 32.8 | 63.8 | inactive and 2.64 µM (active) | inactive and 2.64 µM (active) | 8.33 µM (active) | 18.7 µM (active) | 20.9 µM (active) |  | inactive | inactive
CCC(C)(C)C(=O)O[C@H]1C[C@@H](C)C=C2C=C[C@H](C)[C@H](CC[C@@H]3C[C@@H](O)CC(=O)O3)[C@H]21 | 26.7 | 59.6 | inactive | inactive | 23.5 µM (active) | 11.8 µM (active) | 18.7 µM (active) | 3.72 µM (active) | inactive | inactive
COc1ccc(CC2=NN3C([C@@H](CCc4ccccc4)[C@@H](C)O)=NC(C)C3C(=O)N2)cc1OC (some centres not stated) | 276 | 115 | 9.35 µM (active) | 10.5 µM (active) | inactive | inactive | inactive | inactive |  | 
NCCc1ccc(O)c(O)c1 | 14.2 | 25 | inactive | inactive | inactive | 16.6 µM (active) | 16.6 µM (active) | 1.66 µM (active) | inactive | inactive
CC(=O)Oc1ccccc1C(=O)O | 125 | 135 | inactive | inactive | 8.33 µM (active) | 18.7 µM (active) | 20.9 µM (active) | 11.8 µM (active) | inactive | inactive
Oc1ccc(C2CNCCc3c2cc(O)c(O)c3Cl)cc1 (configuration not stated) | 156 | 66.9 | inactive | inactive | inactive | inactive | inactive | inactive | inactive | inactive
O=C1CCC(N2C(=O)c3ccccc3C2=O)C(=O)N1 (configuration not stated) | 167 | 95.9 | inactive | inactive | inactive | inactive | inactive | 0.0037 µM (active) | inactive | inactive
OC(CCN1CCCCC1)(c1ccccc1)C1CC2C=CC1C2 (configuration not stated) | 127 | 107 | inactive | inactive | inactive | inactive | inactive | inactive | inactive | inactive
Cc1ccccc1C(OCCN(C)C)c1ccccc1 (configuration not stated) | 149 | 93 | inactive | inactive | inactive | inactive | inactive | inactive | inactive | inactive
O=C(O)COCCN1CCN(C(c2ccccc2)c2ccc(Cl)cc2)CC1 (configuration not stated) | 178 | 124 | inactive | inactive | inactive | inactive | inactive | inactive | inactive | inactive

Compound | cell viability, % of control (lower = more cytotoxic) [1] [%] | viability (% of control) [2] [%] | Potency [3] | Potency [4] | Potency [5] | Potency [6] | Potency [7] | Potency [8] | Potency [9] | outcome [10]
CCn1c(-c2nonc2N)nc2c(C#CC(C)(C)O)ncc(OC[C@H]3CCCNC3)c21 | 64.9 | 8.62 | inactive | inactive | 23.5 µM (active) | 18.7 µM (active) | 23.5 µM (active) | 18.7 µM (active) |  | 
Cc1cc(Nc2nc(N[C@@H](C)c3ncc(F)cn3)ncc2Cl)n[nH]1 | 151 | 4.1 | inactive | inactive | 6.62 µM (active) | 10.5 µM (active) | 26.4 µM (active) | 16.6 µM (active) |  | 
NCCCC(N)(C(=O)O)C(F)F (configuration not stated) | 77.2 | 47.4 | inactive | inactive | inactive | inactive |  | inactive | inactive | inactive
Cc1cn[nH]c1 | 120 | 55.7 | inactive | inactive | 0.0074 µM (active) | 0.0469 µM (active) |  | inactive | inactive | inactive
NC(=O)c1ccc(I)c([N+](=O)[O-])c1 | 44.8 | 40.1 | inactive | inactive | inactive | inactive |  | inactive |  | 
Cc1cc2c(C(C)C)c(O)c(O)c(C=O)c2c(O)c1-c1c(C)cc2c(C(C)C)c(O)c(O)c(C=O)c2c1O | 14.5 | 6.4 | inactive | inactive | 10.5 µM (active) | 13.2 µM (active) |  | 18.7 µM (active) | inactive | inactive
O=C(O)CCc1ccc(NCc2cccc(Oc3ccccc3)c2)cc1 | 132 | 108 | inactive | inactive | inactive | inactive |  | inactive |  | 
Clc1ccc(Nc2nnc(Cc3ccncc3)c3ccccc23)cc1 | 117 | 68.2 | inactive | inactive | 2.96 µM (active) | 20.9 µM (active) |  | 26.4 µM (active) | inactive | inactive
CCOc1cc(C=C2C(=O)N(c3ccccc3)N=C2C)cc(Cl)c1OCC(=O)OC | 14.1 | 61.6 | inactive | inactive | 5.26 µM (active) | inactive |  | 5.9 µM (active) |  | 
CC1(C)CNc2cc(NC(=O)c3cccnc3NCc3ccncc3)ccc21 | 230 | 69.9 | inactive | inactive | 1.05 µM (active) | 2.35 µM (active) |  | 5.26 µM (active) |  | 
CS(=O)(=O)c1ccc(C(=O)Nc2ccc(Cl)c(-c3ccccn3)c2)c(Cl)c1 | 312 | 65.3 | inactive | inactive | inactive | inactive |  | inactive |  | 
CC1(C)SCCN(S(=O)(=O)c2ccc(OCC#CCO)cc2)[C@@H]1C(=O)NO | 80 | 102 | inactive | inactive | inactive | 13.2 µM (active) |  | inactive |  | 
Nc1cccc(S(=O)(=O)N2CCCN(S(=O)(=O)c3ccc4c(c3)OCCO4)CC2)c1 | 162 | 104 | inactive | inactive | inactive | 16.6 µM (active) |  | inactive |  | 
CCOC(=O)C1=C[C@]2(CC)CCCN3CCc4c(n1c1ccccc41)[C@@H]32 | 13.3 | 2.19 | inactive | inactive | 23.5 µM (active) | 20.9 µM (active) |  | 18.7 µM (active) | inactive | inactive
O=c1n(CCCN2CCN(c3cccc(Cl)c3)CC2)nc2ccccn12 | 165 | 100 | inactive | inactive | inactive | inactive |  | inactive | inactive | inactive
O=C1CCCC2=C1C(c1[nH]ncc1Cl)N=C(Nc1nc3ccccc3o1)N2 (configuration not stated) | 73.8 | 82.3 | inactive | inactive | inactive | 10.5 µM (active) |  | inactive |  | 
CC(C)OC(=O)C1=CN(C(=O)c2ccc(F)c(F)c2)CC(C)(C)c2c1[nH]c1ccccc21 | 115 | 108 | inactive | inactive | inactive | inactive |  | inactive |  | 
COc1ccc(C2=N[C@H](c3ccc(Cl)cc3)[C@H](c3ccc(Cl)cc3)N2C(=O)N2CCNC(=O)C2)c(OC(C)C)c1 | 4.67 | 4.23 | inactive | inactive | 18.7 µM (active) | 16.6 µM (active) |  | 16.6 µM (active) |  | 
O=c1[nH]cnc2[nH]ncc12 | 124 | 101 | inactive | inactive | inactive | inactive |  | inactive | inactive | inactive
CCCS(=O)(=O)Nc1ccc(F)c(C(=O)c2c[nH]c3ncc(-c4ccc(Cl)cc4)cc23)c1F | 453 | 99.1 | inactive | inactive | 13.2 µM (active) | 14.8 µM (active) |  | 20.9 µM (active) |  | 
